This excerpt belongs to a sample that is enriched for hits.
Shiga toxin inh = inhibitors of Shiga toxin in Vero cells; Vero cells, Shiga toxin protein synthesis inhibition reporter; inhibition, % at 38.7 µM; 290,000 tested, 9.2% active; AID 2315; in the data active means inhibition mostly above about 28%, no sharp cut-off; inactive means mostly below about 43%; further: 0% is about no effect
Tb PYK inh = inhibitors of Trypanosoma brucei pyruvate kinase | Potency, µM (top dose mostly 76.8 µM), without a hit: at the highest dose activity, negative = inhibition, actives largely listed as inhibitors | Q57TT1 | TbPYK enzyme, Kinase-Glo Plus ATP luminescence, 45 min | 410,000 tested, 0.12% active; further: potency means the concentration at half of the fitted maximal effect; on the % scale 0 is the no-effect control and ±100 the full control effect; nearly all actives have a fitted effect of over 50% in size
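Activity of T. brucei pyruvate kinase was followed by Kinase-Glo Plus luminescence after the enzyme reacted 45 min at room temperature with 130 uM ADP (final) and substrate. Test compounds were added before ADP at multiple concentrations.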
Giardia FBPA inh = Giardia lamblia aldolase inhibition. Potency, µM (titrated, usually from 59.6 µM), inactives show at the top dose activity, negative = inhibition, most hits filed as inhibitors. A8B2U2. purified Giardia FBPA. 290,000 tested, 0.71% active; further: potency means the concentration at half of the fitted maximal effect; on the % scale 0 is the no-effect control and ±100 the full control effect; nearly all actives have a fitted effect of over 55% in size
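40 nM FBPA preincubated 10 min at RT with compound (up to 57.5 uM final), then substrate plus GAPDH/TPI/NAD/arsenate coupling and diaphorase/resazurin added. Fluorescence read after 20 min at RT, 525/598 nm.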
CHX counter = counter-screen for Shiga toxin inhibitors: cycloheximide protein synthesis inhibition; cell reporter, cycloheximide protein synthesis inhibition counterscreen; AID 2314; 300,000 tested, 12% active; max response, %; in the data active means max response mostly above about 13%, no sharp cut-off; inactive means mostly below about 14%; further: read at 38.3 µM for the half of the compounds with a filed dose; 0% is about no effect
LmPK inh = inhibitors of Leishmania mexicana pyruvate kinase; Q27686; purified LmPK, Kinase-Glo ATP luminescence, 1 h; Potency, µM (doses to about 57.5 µM), without a hit: at the top dose activity change, negative = inhibition, actives largely listed as inhibitors; 290,000 tested, 0.37% active; AID 1721; further: potency means the concentration at half of the fitted maximal effect; on the % scale 0 is the no-effect control and ±100 the full control effect
Target sequence (Q27686 whole entry, looked up): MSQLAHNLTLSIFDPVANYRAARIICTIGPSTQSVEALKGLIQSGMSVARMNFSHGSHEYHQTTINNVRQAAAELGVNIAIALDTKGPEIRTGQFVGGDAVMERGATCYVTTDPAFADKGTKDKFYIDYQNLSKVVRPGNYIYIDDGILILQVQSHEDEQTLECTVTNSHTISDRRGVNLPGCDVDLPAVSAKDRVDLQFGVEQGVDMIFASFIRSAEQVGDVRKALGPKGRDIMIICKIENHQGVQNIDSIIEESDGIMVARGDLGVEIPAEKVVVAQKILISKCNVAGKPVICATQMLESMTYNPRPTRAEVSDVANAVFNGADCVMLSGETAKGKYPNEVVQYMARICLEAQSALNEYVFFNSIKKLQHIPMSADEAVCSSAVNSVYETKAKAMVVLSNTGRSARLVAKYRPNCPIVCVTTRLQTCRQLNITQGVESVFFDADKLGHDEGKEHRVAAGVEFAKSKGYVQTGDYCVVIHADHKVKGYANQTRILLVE
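qHTS format; LmPK 0.1 nM; substrates PEP 0.5 mM and ADP 0.1 mM. One-hour room-temperature incubation, then coupled luciferase luminescence; 0.5 nM enzyme wells mark activation.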
RE007 growth inh = less growth of the S. pombe RE007 Vpr strain; S. pombe RE007 Vpr strain, BacTiter-Glo ATP luminescence, 24 h; Potency, µM (series often up to 92.2 µM), for the others: top-dose activity change, negative = less growth, actives largely listed as inhibitors; 360,000 tested, 0.21% active; AID 651644; active means well fitted falling curve with a large enough effect; inconclusive means small, poorly fitted or top-dose-only effect; inactive means no such curve, though single readings can be large or run the other way; further: potency means the concentration at half of the fitted maximal effect; on the % scale 0 is the no-effect control and ±100 the full control effect; nearly all actives have a fitted effect of over 50% in size
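Fission yeast strain RE007, carrying one chromosomally integrated HIV-1 vpr copy, was seeded at OD 0.01 in PMG+AL medium with 23 nL pinned compound. After 24 h at 30 °C and 99% humidity, viability was read by BacTiter-Glo luminescence.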
The depositor's hits bear a star; ? = inconclusive; · = no result shown; + = active, no number; [ ] = another dose, or the depositor's remark. Unless noted, the call rests on the fitted dose curve; in most records, active means well fitted curve in the direction sought with a large enough effect; inconclusive means small, poorly fitted or top-dose-only effect, or another doubt; inactive means no such curve, though single readings can be large; an effect the other way counts as inactive or inconclusive.

SMILES	Shiga toxin inh	Tb PYK inh	Giardia FBPA inh	CHX counter	LmPK inh	RE007 growth inh
COc1ccc(NC(=S)NC(=O)c2ccccc2Cl)cc1	96.3*	-1.6%	-5.1%	38.2*	-0.2%	-7.3%
COc1cccc(NC(=O)C2CCCC2)c1	·	-1.2%	·	·	·	-24.3%
COc1ccc(C(=O)Nc2ccc(CN3CCOCC3)cc2)cc1Br	6.9	-3.4%	2.5%	9.8	1.9%	-14.0%
O=C1/C(=C/c2cccnc2)Sc2ccccc21	-1.8	5.8%	-2.8%	13.5	?	28.2µM*
CCOC(=O)c1sc(NC(=O)c2ccccc2OC)nc1C	69.0*	-11.9%	-0.1%	23.9*	-20.3%	-2.9%
O=C1C=C(NC2=CC3OC(c4ccccc4)OCC3OC2=O)CCC1 (stereo unspecified)	35.3*	-17.8%	5.2%	27.0*	-2.9%	-26.7%
Nc1nonc1C(=O)NCCNc1ccc([N+](=O)[O-])cc1	-5.6	-0.5%	1.5%	-1.9	-2.8%	-10.7%
Cc1cnc(C(=O)Nc2ccc3c(c2)CCC3)cn1	81.9*	2.2%	-2.3%	39.0*	-21.8%	7.9%
COc1ccccc1CC(=O)Nc1ccc2nc(C)sc2c1	79.5*	-7.8%	2.9%	24.9*	0.9%	1.0%
COC(=O)c1c(NC(=O)c2ccco2)sc2c1CCN(C(C)C)C2	-7.1	-4.8%	-27.7%	0.6	3.6%	-0.1%
COCCNc1ncnc2c1ncn2[C@H]1CN(Cc2ccco2)C[C@@H](CO)O1	·	-6.5%	·	·	·	1.3%
CCC(CC)c1nnc(NC(=O)CSCC(=O)Nc2cc(C)on2)s1	·	-8.4%	·	·	·	-0.8%
O=C(COc1ccc(Cl)cc1)Nc1cnn(Cc2c(Cl)cccc2Cl)c1	2.2	3.2%	3.8%	10.2	1.0%	7.0%
O=C1COc2ccc(C(=O)COC(=O)c3ccco3)cc2N1	42.2*	2.5%	0.1%	27.1*	-1.9%	-12.8%
Cc1ccc(Cl)cc1NC(=O)c1ccc(CSc2nnnn2C)cc1	-20.1	8.3%	-1.6%	1.0	-1.6%	-11.4%
COCCCNc1nc(NCc2ccc(C)cc2)c2cnn(C)c2n1	·	-0.1%	·	·	·	·
Cc1cc(C)n2nc(C(=O)Nc3ccc4c(c3)CCC4)nc2n1	104.0*	-5.7%	-8.3%	34.3*	-1.8%	-9.0%
COc1ccc(Cl)cc1-c1n[nH]c(=S)n1Cc1ccccc1	-2.7	?	22.1%	1.0	?	-9.2%
O=S(=O)(Nc1ccc(-c2nc3cccnc3s2)cc1)c1ccc(Cl)s1	16.2*	7.4%	21.3%	32.9*	-3.8%	-6.0%
O=C(Cc1nnc(NC(=O)Nc2ccccc2)s1)Nc1ccccc1	-2.4	-1.1%	0.9%	-2.4	4.8%	-5.2%
COc1ccc(C(=O)Nc2ccc(NC(=O)c3cc(OC)c(OC)c(OC)c3)cn2)cc1	14.6	-3.3%	?	2.4	-1.6%	10.5%
O=C(CSc1ncc(-c2ccc(Cl)cc2)[nH]1)Nc1ccccc1F	·	1.6%	·	·	·	·
COC(=O)c1ccc2ccccc2n1	·	1.8%	·	·	·	6.2%
CCc1ccc(C(=O)Nc2nc(C)cs2)s1	35.6*	4.3%	-25.1%	40.8*	-9.1%	-25.7%
Cc1nn(-c2ccccc2)c(=O)c2ccccc12	17.6	-1.2%	5.3%	14.1	0.1%	18.3%
SMILES	Shiga toxin inh	Tb PYK inh	Giardia FBPA inh	CHX counter	LmPK inh	RE007 growth inh
O=C1c2ccccc2C(=O)N1CCCc1nc(-c2cccnc2)no1	-5.7	3.0%	-0.3%	-4.0	2.1%	1.5%
CCCCC(=O)Nc1cnc(NC(=O)c2ccco2)cc1C	63.7*	-6.0%	-5.8%	20.7*	-9.4%	68.3%
CCCCOC(=O)Nc1nc2ccccc2s1	69.4*	-8.0%	6.6%	25.8*	-3.9%	15.1%
COc1cccc(NC(=O)N2CCOCC2)c1	-3.1	-8.3%	-8.3%	-4.6	-3.8%	1.5%
COC(=O)CCCC1=CC2=CC(=O)C(C)(OC(=O)c3cccs3)C(=O)C2=CN1CCc1c[nH]c2ccccc12 (stereo unspecified)	0.6	2.3%	0.446µM*	-2.3	-6.2%[11.5 µM]	-3.9%
CC(=O)Nc1ccc(/C=C/c2nc3ccccc3[nH]c2=O)cc1	59.1	-0.1%	-26.9%	8.6	-5.0%	1.7%
O=C(Nc1cccnc1)Nc1cc(Cl)cc(Cl)c1	-1.1	-14.3%	-1.0%	0.6	6.4%	-8.5%
COc1cc(/C=C/C(=O)NCc2ccccn2)cc(OC)c1OC	6.0	1.1%	15.5%	-1.7	-1.7%	17.4%
COc1ccc(CNc2cc(C)ccn2)c(O)c1	79.5*	4.8%	3.0%	25.3*	4.0%	0.2%
CCc1nc2ccc(C(=O)N(CC)CCN(C)C)cn2c1N(CC)C(=O)NCCc1ccccc1	·	-18.1%	·	·	·	-5.7%
COc1cc(O)ccc1C(C)=O	·	·	-2.3%	·	·	·
O=C(N/N=C/c1cccc(Br)c1)c1ccc(Cn2cc(Br)cn2)o1	55.8*	-1.2%	-13.6%	17.1	4.1%	-19.0%
Cc1cccc(Cl)c1OCCCN1CCOCC1	48.9*	21.6%	?	21.4*	-3.4%	-19.0%
CCC(C(=O)OC)n1cnc2c(nnn2-c2ccc(F)cc2)c1=O (stereo unspecified)	17.3	-7.7%	4.8%	9.1*	-3.9%	-8.8%
O=C(c1ccc2c3n(nc2c1)-c1ccccc1CO3)N1CCOCC1	58.3*	17.8µM*	-0.4%	30.9*	14.1µM*	?
COC(=O)[C@@]1(Cc2ccccc2)[C@H]2c3cc(C(=O)N4CCCC4)n(C)c3C[C@H]2CN1C(=O)c1ccccc1	·	·	-2.0%	·	·	·
CCc1nonc1NC(=O)c1oc2ccccc2c1C	23.6	-1.5%	·	36.3*	-1.7%	-17.0%
CSc1ccccc1NC(=O)c1cccc(S(=O)(=O)N2CCN(C)CC2)c1	32.5*	-7.0%	·	37.0*	-8.3%	0.6%
O=C(NCc1nc2ccccc2[nH]1)c1cccc(S(=O)(=O)N2CCCCC2)c1	-10.6	4.1%	-13.7%	-2.4	1.8%	-0.2%
O=c1c2ccccc2nc(/C=C/c2ccccc2)n1CCCO	6.1	1.8%	-3.9%	10.6	-0.4%	2.5%
Cc1ccc(NC(=O)C2Cc3ccccc3CN2C(=O)c2ccco2)cc1S(=O)(=O)N(C)C (stereo unspecified)	79.3*	1.1%	3.4%	30.7*	2.3%	-17.9%
CN(C)CCn1c(NC(=O)c2ccc(Cl)cc2)nc2ccccc21	89.0*	0.0%	0.0%	38.3*	5.0%	16.4%
CC(C)CCNC(=O)CN(C(=O)CCC(=O)Nc1ccccn1)c1ccc2c(c1)OCO2	-1.9	0.1%	-0.8%	-1.8	-3.1%	5.6%

Assay outcomes: PubChem BioAssay, National Center for Advancing Translational Sciences (NCATS)
